TWEAK Fn14 block – TWEAK-Fn14 signaling inhibition | TWEAK-stimulated Fn14 reporter cells, luciferase luminescence, 8 h | inhibition, % at 10 µM | 360,000 tested, 2% active | AID 1159606; in the data active = inhibition above about 50%
HSP90 refold inh – inhibitors of HSP90 luciferase refolding in rabbit reticulocyte lysate; luciferase refolding luminescence, 3 h; inhibition, % at 5.6 µM; 290,000 tested, 0.91% active; AID 1789;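 active = inhibition above the screen-wide mean plus 3 SD, computed separately per campaign, cut at about 16% in these data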;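 note: 0% = DMSO wells and 100% = 60 µM geldanamycin wells; inhibitors lower the luminescence because luciferase stays unfolded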
TROY NFkB inh – blocks TROY-dependent signaling in reporter cells. inhibition, % at 10 µM. Q293 LMP1-TROYcd NF-kB luciferase reporter, 4 h. 360,000 tested, 0.98% active;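 active = compounds whose plate-normalised and pattern-corrected inhibition of the luciferase reporter signal at the single screening dose is 50% or more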
LGR2 antag – blocks bursicon-induced cAMP signaling via Drosophila LGR2; HEK293 LGR2, CRE-luciferase, bursicon-stimulated, 4 h; inhibition, % at 9.99 µM; 380,000 tested, 0.35% active; AID 720647;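 active = drop in luminescence signal, shown as inhibition above about 50% in the replicate tests, limit read from the data, passing the limit was not always enough; inconclusive = probably only some replicates passing the limit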;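 note: agonist challenge used bursicon conditioned medium at about half maximal strength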
HSP90 confirm – HSP90 inhibition, confirmation assay. AID 1846. inhibition, % at 5.9 µM. 2,300 tested, 64% active. rabbit reticulocyte lysate, luciferase refolding luminescence, 3 h. shares compounds with HSP90 refold inh; in the data active = inhibition above about 18%;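 note: 0% = vehicle wells and 100% = reference inhibitor wells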
luciferase ctr – blocks native firefly luciferase in HSP90 counter-screen. shares compounds with HSP90 refold inh. purified native firefly luciferase, luminescence. inhibition, % at 5.9 µM. 2,300 tested, 48% active;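 active = inhibition above the mean inhibition of all tested sample wells plus 3 SD, cut at about 10% in these data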;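 note: 0% = DMSO with luciferase and 100% = wells lacking luciferase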
Target sequence (P08659 whole entry, looked up): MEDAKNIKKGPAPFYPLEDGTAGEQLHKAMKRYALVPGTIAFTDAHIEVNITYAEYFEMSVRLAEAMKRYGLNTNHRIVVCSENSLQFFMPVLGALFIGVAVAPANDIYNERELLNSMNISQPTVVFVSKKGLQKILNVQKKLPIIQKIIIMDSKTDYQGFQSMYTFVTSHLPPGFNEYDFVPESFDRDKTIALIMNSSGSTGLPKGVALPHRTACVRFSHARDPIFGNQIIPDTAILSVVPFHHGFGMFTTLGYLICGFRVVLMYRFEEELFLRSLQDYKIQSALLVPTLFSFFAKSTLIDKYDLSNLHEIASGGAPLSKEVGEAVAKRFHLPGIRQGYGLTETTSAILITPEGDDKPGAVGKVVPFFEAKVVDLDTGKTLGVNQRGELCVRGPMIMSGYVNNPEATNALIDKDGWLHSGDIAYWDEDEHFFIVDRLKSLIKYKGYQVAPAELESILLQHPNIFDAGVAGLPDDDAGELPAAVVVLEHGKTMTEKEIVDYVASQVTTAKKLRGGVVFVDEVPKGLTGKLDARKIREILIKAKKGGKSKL
* = called active by the depositor; ? = inconclusive; / = no result shown. Hits are enriched below; roughly 2.2% of the tested compounds scored in any of these assays.

SMILES	TWEAK Fn14 block	HSP90 refold inh	TROY NFkB inh	LGR2 antag	HSP90 confirm	luciferase ctr
COc1ccccc1CN1CC[C@H]2[C@H](CO)Nc3ccc(-c4ccc(C(=O)N(C)C)cc4)cc3[C@H]21	/	/	/	1.0	/	/
Cc1ccc2cc(CN(Cc3ccco3)C(=O)c3ccccc3)c(=O)[nH]c2c1C	-10.9	3.2	-13.7	/	/	/
Cc1ccccc1C(=O)Nc1ccc2c(c1)OCO2	43.5	21.7*	-4.2	/	36.1*	15.4*
O=C(O)C1CC=CCC1C(=O)Nc1ccc(F)c(F)c1 (stereo unspecified)	-1.1	-3.1	-4.6	/	/	/
CN1C(C(=O)NCc2ccco2)=CC(c2ccc(F)cc2)=NS1(=O)=O	2.7	55.6*	11.6	14.4	-1.3	-7.1
CN(C)c1cccc(C(=O)Nc2nc3ccccc3[nH]2)c1	60.8*	25.5*	1.6	?	56.2*	39.4*
O=C(c1cc(-c2ccc(Br)cc2)on1)N1CCOCC1	55.4*	18.9*	-2.2	-4.4	38.3*	29.1*
CC(C)CCN1C(=O)c2ccc(C(=O)Nc3cc(C(=O)O)cc(C(=O)O)c3)cc2C1=O	-1.7	-2.7	-15.0	6.9	/	/
O=C(Nc1ccc2[nH]ccc2c1)c1ccccc1	-11.4	44.2*	-43.1	-15.7	56.4*	29.5*
CC(=O)Nc1cc(-c2cccc(NS(C)(=O)=O)c2)cn2c(-c3cccc(C(C)=O)c3)cnc12	-22.0	/	5.8	-25.8	/	/
C[C@H](CO)N1C[C@H](C)[C@H](CN(C)S(=O)(=O)c2cn(C)cn2)Oc2ccc(NC(=O)Nc3ccccc3)cc2C1=O	/	/	/	5.9	/	/
S=C(c1ccc(N2CCCC2)c(Br)c1)N1CCCCC1	31.0	22.3*	-17.3	-12.2	0.5	-17.8
CC(=O)c1cccc(Nc2nc(-c3sc(N)nc3C)cs2)c1	-9.5	52.3*	10.2	0.7	1.0	-10.4
O=C(NC(=S)Nc1ccc2c(c1)OCCO2)c1ccco1	24.0	24.4*	-21.5	/	20.2*	3.5
CC(=O)NNC(=O)CCn1c2c(c3ccccc31)CCCC2	5.0	-0.7	8.0	-4.1	/	/
Cc1cccc(C(=O)Oc2ccc(/C=N/NC(=O)c3ccccc3O)cc2)c1	-0.5	-6.2	48.3	-11.2	/	/
CS(=O)(=O)c1ccc2nc(NC(=O)Nc3ccccc3F)sc2c1	3.6	17.7*	-44.7	-14.7	18.4*	-2.0
Cc1ccc(S(=O)(=O)N(C)C[C@@H]2Oc3ccc(NS(=O)(=O)c4cccs4)cc3C(=O)N([C@H](C)CO)C[C@H]2C)cc1	/	/	/	-5.7	/	/
Fc1ccccc1Nc1nc2ccccc2o1	39.6	23.6*	-11.3	-21.0	41.0*	28.4*
Cc1nc(N)sc1-c1csc(Nc2cccc(O)c2)n1	28.6	31.3*	1.6	9.0	-4.0	-20.8
Cc1cccc(S(=O)(=O)N2CCCCN3[C@@H](CO)[C@@H](c4ccc(C#C[C@H](C)O)cc4)[C@@H]3C2)c1	/	/	/	4.4	/	/
Cc1nn(-c2ccccc2)c(Cl)c1/C=N/Nc1ccc(Cl)c(C(=O)O)c1	-11.1	37.9*	-74.5	?	83.7*	78.3*
CCc1nnc(N/N=C/c2cc(Br)c(O)cc2O)n1N	-0.7	7.0	16.2	7.0	/	/
O=C(CCN1C(=O)S/C(=C\c2ccccc2)C1=O)N1CCCCC1	-14.6	-0.2	-43.8	-6.0	/	/
COc1ccc(/C=N/Nc2ccccn2)cc1OC	-33.3	-6.7	-22.1	-27.9	/	/
SMILES	TWEAK Fn14 block	HSP90 refold inh	TROY NFkB inh	LGR2 antag	HSP90 confirm	luciferase ctr
c1ccc(-c2cc(-c3cc(-c4ccccc4)on3)no2)cc1	-16.5	/	-54.1	7.0	/	/
Cc1ccc(S(=O)(=O)Nc2ccc3c(c2)C(=O)N([C@@H](C)CO)C[C@H](C)[C@@H](CN(C)S(=O)(=O)c2ccc(C)cc2)OCCCC[C@@H](C)O3)cc1	/	/	/	-1.3	/	/
CCOc1ccc(C(=O)Nc2ccc3c(c2)OCCO3)cc1	35.3	22.0*	-1.9	30.8	36.8*	16.2*
O=C(NC12CC3CC(CC(C3)C1)C2)c1ccc(-c2ccccc2Cl)o1	64.2*	25.7*	/	-5.0	37.6*	30.1*
COc1cccc2cc(-c3csc(NC(=O)CCC(=O)NCCCN4CCC(C)CC4)n3)c(=O)oc12	59.3*	27.3*	20.8	-2.3	2.5	-15.2
CCCc1n[nH]c2c1C(=O)CC(C)(C)C2	6.5	-0.7	-2.9	/	/	/
Cc1ccc(C(=O)/C=C2\NCC(C)NC2=O)cc1 (stereo unspecified)	54.1*	37.4*	/	53.7*	56.2*	43.1*
COc1ccc(-c2cn(CC[C@H]3CC[C@@H](NC(=O)NC(C)C)[C@H](CO)O3)nn2)cc1	/	/	/	-1.5	/	/
COc1ccc(/C=N/Nc2nc3ccccc3s2)cc1O	74.5*	21.5*	60.5*	85.9*	55.4*	49.0*
COc1cc(/C=C/[N+](=O)[O-])ccc1OCc1cccc(C(=O)O)c1	/	62.9*	/	/	50.6*	1.5
COc1ccc(NC(=O)C2C(c3ccccc3)C2(Cl)Cl)c(OC)c1 (stereo unspecified)	32.2	3.4	27.8	5.6	/	/
Cc1nc(CS(=O)(=O)c2ccc(Cl)cc2)sc1C(=O)O	5.7	32.5*	-5.4	-2.9	48.7*	0.7
COc1ccc(-c2cc3c(=O)n(CC(=O)NCCCN4CCC(Cc5ccccc5)CC4)ncn3n2)cc1	40.6	55.3*	10.0	7.6	59.5*	6.8
C[C@H](CO)N1C[C@H](C)[C@@H](CN(C)C(=O)Nc2ccc(F)cc2)Oc2c(NS(=O)(=O)c3cccs3)cccc2C1=O	/	/	/	-9.2	/	/
COc1ccc(C(C)(O)c2nc(-c3cccc(C#N)c3)cs2)cc1 (stereo unspecified)	14.6	/	15.9	9.4	/	/
COc1cccc(N2CCN(CC(=O)C34CC5CC(CC(C5)C3)C4)CC2)c1	11.3	-1.8	8.9	/	/	/
COCCNC(=O)C(=O)NCCN1CCNCC1	10.7	34.1*	-2.5	23.5	-1.7	-7.7
Cc1nc(C)c(-c2csc(Nc3cccc(O)c3)n2)s1	-4.2	-5.6	-26.2	-95.3	/	/
O=C(OCc1cc2ccccc2[nH]c1=O)C1CCCCC1	-5.5	-1.6	-12.6	/	/	/
Cc1ccc(C(=O)CSc2cnc3ccccc3n2)cc1C	88.7*	37.0*	76.0*	-16.8	46.9*	29.1*
O=C(Nc1ccc2c(c1)OCCO2)Nc1ccc2c(c1)OCO2	50.6*	19.3*	-13.4	2.3	41.2*	30.0*
Cc1cccc(-c2cc3nc(C)c(C)c(NCCCn4ccnc4)n3n2)c1	-25.3	18.7*	12.0	-16.1	2.3	-4.7
CCOC(=O)c1c(S(=O)(=O)N2CCCC(C(=O)Nc3cccc(C)n3)C2)c(C)n(C)c1C (stereo unspecified)	0.1	21.0*	0.3	-11.7	3.3	-3.1
CCOC(=O)Nc1ccc2c(c1)N(C(=O)CCN(CC)CC)c1ccccc1CC2	5.5	26.4*	7.3	2.8	-0.9	-2.8
COc1cc(/C=N/Nc2ccc(C(=O)O)cc2)ccc1O	71.5*	38.3*	27.0	23.2	62.6*	53.6*
C(=C\c1ccc2ccccc2n1)/c1ccccc1	74.4*	35.1*	56.8*	93.9*	83.4*	77.1*
